In all, about 310,000 compounds went through this assay and about 14,000 (4.5%) showed an effect of 50% or more. Effects have a minus sign here. The entries come from a sample that favours strong results as a whole.
target: human ether-à-go-go-related gene (hERG) potassium channel (human, UniProt Q12809); test: primary screen, population patch clamp on CHO cells stably expressing hERG; higher = less effect of the substance
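Further: peak tail current of the secondary pulse compared with the same well before compound.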

Sequence of human ether-à-go-go-related gene (hERG) potassium channel (Q12809 whole entry, looked up): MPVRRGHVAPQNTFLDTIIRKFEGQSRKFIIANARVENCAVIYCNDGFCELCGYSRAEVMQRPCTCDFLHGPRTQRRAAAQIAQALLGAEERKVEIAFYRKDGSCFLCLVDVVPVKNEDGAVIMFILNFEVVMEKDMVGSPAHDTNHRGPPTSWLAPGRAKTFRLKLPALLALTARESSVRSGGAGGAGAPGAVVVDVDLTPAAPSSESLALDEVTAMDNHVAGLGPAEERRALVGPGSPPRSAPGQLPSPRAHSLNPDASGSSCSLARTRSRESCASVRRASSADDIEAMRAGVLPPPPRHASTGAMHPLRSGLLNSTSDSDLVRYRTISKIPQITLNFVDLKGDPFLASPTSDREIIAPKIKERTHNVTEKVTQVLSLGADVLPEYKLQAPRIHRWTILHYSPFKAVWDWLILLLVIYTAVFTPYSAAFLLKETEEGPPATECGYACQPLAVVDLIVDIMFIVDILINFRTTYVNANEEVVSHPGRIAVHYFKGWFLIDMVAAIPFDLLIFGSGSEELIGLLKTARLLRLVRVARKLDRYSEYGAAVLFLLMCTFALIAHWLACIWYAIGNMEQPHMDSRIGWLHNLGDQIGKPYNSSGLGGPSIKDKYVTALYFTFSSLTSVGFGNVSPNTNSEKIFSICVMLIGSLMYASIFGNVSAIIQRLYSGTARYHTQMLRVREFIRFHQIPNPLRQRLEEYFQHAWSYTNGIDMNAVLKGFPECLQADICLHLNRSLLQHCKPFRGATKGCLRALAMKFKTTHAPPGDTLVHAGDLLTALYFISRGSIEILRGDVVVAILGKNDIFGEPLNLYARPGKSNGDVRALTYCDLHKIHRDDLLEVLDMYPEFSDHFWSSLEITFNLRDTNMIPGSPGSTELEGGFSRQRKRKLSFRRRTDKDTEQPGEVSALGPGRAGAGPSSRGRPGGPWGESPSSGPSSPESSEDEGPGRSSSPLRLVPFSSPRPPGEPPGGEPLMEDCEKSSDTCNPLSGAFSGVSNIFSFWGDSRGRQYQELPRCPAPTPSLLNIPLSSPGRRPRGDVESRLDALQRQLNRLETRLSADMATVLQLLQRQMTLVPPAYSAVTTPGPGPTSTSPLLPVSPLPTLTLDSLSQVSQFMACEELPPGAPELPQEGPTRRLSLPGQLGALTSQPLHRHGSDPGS

Row | Compound | hERG current change (%, negative = inhibition) at 10uM
1 | COc1cc2c(c3oc(=O)cc(CC(=O)O)c13)CCC(C)(C)O2 | -5.45%
2 | Br.CCn1c(=N)n(CC(=O)c2cccc([N+](=O)[O-])c2)c2ccccc21 | 12.1%
3 | CN(CC(=O)NCc1cccs1)S(=O)(=O)c1cccc2nsnc12 | 0.981%
4 | Cc1ccccc1-c1ccc(Nc2ccc(N3CCOCC3)cc2)nn1 | -76%
5 | CC1CN(CCCCSc2ccc(Cl)cc2)CC(C)O1.O=C(O)C(=O)O (centres unmarked) | -31.6%
6 | COc1ccc2[nH]c(=O)c(CN(CCCN3CCOCC3)C(=O)NCc3ccccc3)cc2c1 | 8.39%
7 | O=C(CSc1nc2ccccc2c(=O)n1Cc1ccco1)N1CCN(c2ccccc2)CC1 | -74.9%
8 | CCC(C)n1c(SCC(=O)Nc2ccccc2C(F)(F)F)nc2ccsc2c1=O (centres unmarked) | -14%
9 | C=CCn1c(O)c(C=Nc2ccc(N(CC)CC)cc2)c(=O)[nH]c1=O | -7.13%
10 | CCOC(=O)c1c(-c2ccccc2)csc1NC(=O)CCN1CCOCC1.O=C(O)C(=O)O | -33.2%
11 | Cc1cc(C(=O)NCCCN2CCN(C3CCCCC3)CC2)n(-c2ccccc2)n1 | 2.76%
12 | CCN(c1ccccc1)S(=O)(=O)c1ccc(Oc2ccc([N+](=O)[O-])cc2)nc1 | -21%
13 | CC1CCN(c2ccccc2NC(=O)c2ccc([N+](=O)[O-])o2)CC1 | 25%
14 | Cc1cccc(N2C(=O)CC(N(O)c3ccccc3)C2=O)c1 (centres unmarked) | 9.2%
15 | COc1ccc(-n2c(Cc3cccn3C)nnc2SCC(=O)Nc2cccc(F)c2)cc1 | -54.3%
16 | C/C(=C\c1ccc(Cl)cc1)C(=O)c1c(C)cc(C)[nH]c1=O | 9.59%
17 | Cc1ccc(S(=O)(=O)NC(C)(C)CN2CCC(Cc3ccccc3)CC2)cc1.O=C(O)C(=O)O | -64.8%
18 | Cc1cc(C)c2c(CN3CCN(Cc4ccccc4)CC3)cc(=O)oc2c1C.Cl | -40.8%
19 | COc1ccc(OC)c(S(=O)(=O)N2CCC3(CC2)CC(=O)c2ccccc2O3)c1 | -47.1%
20 | COc1ccc(NC(=O)CN2CCC(C(N)=O)CC2)cc1 | 2.76%
21 | COc1cc(C2=NOC(C(=O)Nc3ccc4c(c3)OCO4)C2)cc(OC)c1OC (centres unmarked) | 16.6%
22 | CCOC(=O)C(CCCOc1ccccc1)C(=O)OCC | -14.3%
23 | O=C1CCCS(=O)(=O)c2ccccc21 | 23.8%

— paper PMC4336329 (PLoS ONE, 2015)
